Consider 95 compounds from PubChem BioAssay AID1063 (University of Pittsburgh Molecular Library Screening Center, 2008).

Screen size: about 200,000 compounds; about 18,000 (9%) were called active. This excerpt belongs to a sample that is enriched for actives. A number with no mark means an inactive call. No stated cut-off is given here; in the data, active means inhibition above about 50%; inactive means the rest.

The assay can be described thus: antileishmanial activity against promastigotes – primary screen (AID 1063).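 Further: promastigotes grown with compound for 44 hours at 28 °C.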 Conditions: Leishmania major promastigotes, resazurin fluorescence viability; at 10 µM; stronger effect = higher value. (Resazurin is reduced to fluorescent resorufin, in cell work by metabolically active cells.)
What is called inhibition is the change of the read-out against control, counted positive when it falls. On to `Fc1cccc(CSc2nnc3ccc(-c4ccncc4)nn23)c1`, for which the inhibition was 10.7%.
With `CN(c1ccccc1)S(=O)(=O)c1ccc(Cl)c(C(=O)OCC(N)=O)c1`, the inhibition is -0.01%.
Take `Cc1ccc(NC(=S)N(CCCN2CCC(C)CC2)Cc2ccco2)cc1`: the inhibition was 37.4%.
The value for `CCN(CC)S(=O)(=O)c1ccc(NC(=O)c2cccnc2Cl)c(NC(=O)c2cccnc2Cl)c1` was -1.01%.
Take `CCC1CCCCN1C(=S)Nc1ccc(C(C)=O)cc1` (stereo not given): the inhibition was -8.59%.
The value for `Cc1cccc2nc(CSc3nc4[nH]ncc4c(=O)n3-c3cccc(Cl)c3)cc(=O)n12` was 56.1% (active); that for `COc1ccccc1C(=O)Nc1ccc(NC(=O)c2ccco2)c(C)c1` was 3.48%.
Take `O=C(O)c1ccn(COc2ccc(Br)cc2)n1`: the inhibition was -6.55%.
The same measure for `O=C1c2ccccc2S(=O)(=O)N1CC(O)Cn1c2ccccc2c2ccccc21` (stereo not given): -4.57%; for `Nc1ccc(Cl)c(S(=O)(=O)Nc2ccccc2Cl)c1`: 1.56%.
For `CC(Oc1ccccc1)C(=O)NN1Cc2ccccc2C1=N` (stereo not given), the inhibition is -3.38%.
The value for `CCC(=O)c1ccc(OCC(O)CN2CC(C)OC(C)C2)cc1` (stereo not given) was 87.5% (active); that for `O=C(COC(=O)c1cnccn1)Nc1cccc2ccccc12` was -4.62%; that for `Cc1cccc(NC(=O)CN2C(=O)c3ccccc3C2=O)c1C` was -7.46%.
Turning to `COc1ccc(NC(=O)CCN2CCCC2)c(OC)c1`, the inhibition is -0.8%.
`Cc1cccc(C)c1NC(=O)C(c1ccccc1)N1CC(=O)Nc2ccccc21` (stereo not given): the inhibition is 57.2% (active).
The value for `O=C(Nc1cccc(CCc2ccccn2)c1)c1ccc(Cl)cc1` was 2.49%.
In the case of `CN1CCN(CC(O)COCc2ccc3c(c2)OCO3)CC1` (stereo not given), the inhibition was -2.38%.
The value for `CC(C)OCCCNc1ncnc2c1[nH]c1ccc(F)cc12` was 36.3%.
In the case of `COc1cccc(-n2c(=S)[nH]c3c(oc4ccccc43)c2=O)c1`, the inhibition was -1.14%.
With `COc1ccc([N+](=O)[O-])cc1C1NN=C(c2cccc3ccccc23)S1` (stereo not given), the inhibition was -6.23%.
On to `CC1CCCC(NC(=O)c2cccc(N3CCCC3=O)c2)C1C` (stereo not given), for which the inhibition was -7.83%.
The same measure for `CCc1cccc(NC(=O)CCC(=O)O)c1`: 52.3% (active); for `C=CCC1(CC=C)CCCN1C(=O)CC1C(=O)NCCN1Cc1ccccc1OC` (stereo not given): 2.2%.
The same measure for `N#C/C=C(/c1ccc(F)cc1)N1CCOCC1`: 1.16%; for `CCOC(=O)c1[nH]ncc1CN1CCCC(C(=O)c2ccc(OC)cc2C)C1` (stereo not given): 1.77%.
The value for `CN(C)S(=O)(=O)c1ccc(NC(=O)N2CCOCC2)cc1` was -2.72%; that for `Cc1ccnc(NS(=O)(=O)c2ccc(NC(=O)c3ccc(S(=O)(=O)N(C)C)cc3)cc2)n1` was -6.03%.
For `CN1CCN(Cc2nc3c(c(=O)n(C)c(=O)n3C)n2Cc2cccc3ccccc23)CC1`, the inhibition is 58.8% (active).
As to `CC(C)CCNC(=O)Cn1c(=O)oc2cc(S(=O)(=O)N3CC(C)CC(C)C3)ccc21` (stereo not given), the inhibition is -10.9%.
The same measure for `O=C(CCc1ccccc1)Nc1ccc(NC(=O)C2CCCCC2)nc1`: 6.33%; for `C=CCN(c1ccc(C(=O)Nc2cc(C)cc(C)c2)cc1)S(C)(=O)=O`: 76% (active); for `COc1ccc(/C=N/NC(=O)Cn2cc(C(F)(F)F)ccc2=O)cc1`: 4.79%.
Regarding `COCCCN(C(=S)Nc1c(C)cc(C)cc1C)C(C)c1ccncc1` (stereo not given), the inhibition was 1.38%.
The same measure for `Cc1ccccc1-c1n[nH]c(=S)n1/N=C/c1ccc(-c2ccccc2Br)o1`: 23%; for `O=C1/C(=C/c2ccc3c(c2)OCO3)CCC/C1=C\c1ccc2c(c1)OCO2`: 39.8%.
The value for `CCCc1[nH]nc2c1C(c1ccc(Br)s1)C(C#N)=C(N)O2` (stereo not given) was 100% (active).
As to `CCN1CCN(CCCCOc2ccccc2F)CC1`, the inhibition was 47.3%.
Regarding `CCc1ccc(-n2c(SCc3cc(=O)n4cc(Br)ccc4n3)nc3[nH]ncc3c2=O)cc1`, the inhibition is 56.9% (active).
The value for `NC(=O)C[n+]1cccc(C(N)=O)c1` was -3%; that for `O=c1c(-c2ccccc2)cnc2n1CCS2` was -5.22%; that for `COc1ccc(OC)c2[nH]c(=O)c(CCNC(=O)C(=O)c3c[nH]c4ccccc34)cc12` was -6.77%.
As for `CCOC(=O)c1c(C)[nH]c2c1-c1ccccc1C(=O)C2=O`, the inhibition is 100% (active).
Take `O=C(Nc1ccncc1)c1cc(-c2ccccn2)nc2ccc(Br)cc12`: the inhibition was 2.98%.
The same measure for `Cc1ccccc1-n1cc(CNC(=O)CC2C(=O)NCCN2C/C=C/c2ccccc2)cn1` (stereo not given): -1.38%; for `C/C(=N\NC(=O)CSc1nc2ccccc2c(=O)n1-c1ccccc1C)c1cccs1`: 91% (active).
The same measure for `COc1ccc(Br)cc1CN1CCN(C(=O)c2cccc(OC)c2OC)CC1`: 0.16%; for `O=C(Nc1ccc2c(c1)OCCO2)c1ccc(Cl)c(S(=O)(=O)N2CCCCC2)c1`: -0.95%; for `Fc1ccccc1C(c1nnnn1Cc1ccc2c(c1)OCO2)N1CCN(Cc2ccccc2)CC1` (stereo not given): 26.7%.
Regarding `COc1ccc(-c2nnc(SCC(=O)c3ccc4c(c3)OCCO4)o2)cc1`, the inhibition is -4.95%.
The value for `COc1ccccc1/C=C/CN1CCC(CO)(Cc2ccccc2)CC1` was 32.1%.
In the case of `O=C(O)c1ccc(NC(=O)c2cn(-c3ccccc3)nc2-c2ccc(Cl)cc2)cc1`, the inhibition is -2.74%.
As to `CCCCN(C(=O)COc1ccc(NC(C)=O)cc1)C1CCS(=O)(=O)C1` (stereo not given), the inhibition is -9.97%.
As to `CC(O)CNCCOc1cccc(Oc2ccccc2)c1` (stereo not given), the inhibition is 95.9% (active).
The value for `CS(=O)(=O)N1CCC(C(=O)N2CCN(c3ccccc3)CC2)CC1` was -3.18%; that for `Cc1cccc(C(=O)NNC(=O)c2cccc([N+](=O)[O-])c2)c1` was 4.56%; that for `CSc1ccc(C(=O)C2CCCN(C(=O)c3ccc(C)nc3)C2)cc1` (stereo not given) was -4.42%.
The value for `O=C(NCc1cccs1)C1CCN(S(=O)(=O)c2ccc(Cl)cc2)CC1` was -6.16%; that for `O=C(Nc1ccc(Cl)cn1)c1ccc2c(c1)OCCO2` was -10.2%; that for `Cc1ccc(/C=N/NC(=O)C2=NNC(c3ccccc3)(c3ccccc3)C2)c(O)c1` was 100% (active).
The value for `O=C(CSc1nnc(-c2cccs2)n1-c1ccccc1)N1CCN(C(=O)c2ccco2)CC1` was -10.5%; that for `S=c1[nH]nc(-c2ccccc2)n1/N=C/c1c[nH]c2ccccc12` was 54.7% (active).
For `COc1cccc(CNC(=O)CCC2CCCN(C(=O)c3cc(C)[nH]n3)C2)c1` (stereo not given), the inhibition was -7.13%.
The same measure for `CC(=O)Nc1nc(N(C)C)nc(N(C)C)n1`: 2.36%.
The value for `CCC(C(=O)Nc1ccc2c(c1)OCCO2)c1ccccc1` (stereo not given) was 4.21%; that for `S=C1SCN(CCN2CCOCC2)CN1Cc1ccccc1` was 86.7% (active); that for `C=CCn1c(CCc2ccc(OC(C)C)cc2)n[nH]c1=S` was 1.12%.
The same measure for `O=C(Nc1ccc2cn[nH]c2c1)c1ccc(S(=O)(=O)N2CCOCC2)cc1`: -3.16%.
Regarding `C[n+]1ccccc1C1CCCC/C1=N\Nc1ccc([N+](=O)[O-])cc1[N+](=O)[O-]` (stereo not given), the inhibition is -1.09%.
The value for `O=C(CN1CCN(S(=O)(=O)/C=C/c2ccccc2)CC1)Nc1ccc(N2CCOCC2)cc1` was 7.17%; that for `COc1ccc(/C=C/C2=CC(C)(C)NC(=S)N2)c(OC)c1` was 1.29%; that for `O=C(/C=C/c1ccc(Cl)cc1)Nc1ccc(S(=O)(=O)Nc2ncccn2)cc1` was 63.3% (active).
As for `Cc1nnsc1C(=O)N/N=C/c1cccc(C(F)(F)F)c1`, the inhibition is 12.3%.
The value for `CN1CCN(CCCNC(=O)c2cc3c(=O)oc4ccccc4c3s2)CC1` was 0.79%; that for `Cc1cc([N+](=O)[O-])nn1CCCC(=O)Nc1cccnc1Cl` was -6.69%; that for `O=C(COC(=O)/C=C/c1nc2ccccc2s1)Nc1ccccc1Oc1ccccc1` was 51.7% (active).
The same measure for `CC(=O)Cc1nsc(NC(=O)c2ccc(Cl)cc2Cl)n1`: -1.22%.
The value for `COC(=O)c1ccc(NC(=O)c2cc(Cl)ccc2OC)cc1` was -3.49%; that for `CCOc1ccc(NS(=O)(=O)c2cc(C)c(C)cc2C)cc1` was 5.1%; that for `Cc1ccc(S(=O)(=O)N2CCN(S(=O)(=O)N3CCOCC3)CC2)cc1` was -6.92%.
`CC1CCN(S(=O)(=O)c2ccc3ncn(CC(=O)N(C)C4CCCCC4)c(=O)c3c2)CC1`: the inhibition is -0.9%.
Take `O=C(COc1ccccc1)Nc1ccc(N2CCN(C(=O)c3cccs3)CC2)cc1`: the inhibition was -3.12%.
The value for `COc1ccc(C2CC(=O)Nc3sc(=N)c4c(N)c(C#N)c(N)nc4c32)cc1OC` (stereo not given) was -5.32%.
The value for `COc1ccc(Nc2cc(C)nc(-n3nc(C)cc3C)n2)cc1` was 28.9%; that for `O=C(c1ccc2ccccc2n1)N1CCN(c2ccccc2Cl)CC1` was -3.63%.
The value for `NS(=O)(=O)c1ccc(NC(=S)Nc2ccc(Br)c(Cl)c2)cc1` was 10.7%; that for `CCNC(=S)NNC(=O)c1ccc2ncccc2c1` was -8.24%; that for `COc1ccc(C(=O)NCC(=O)N/N=C/c2ccc([N+](=O)[O-])s2)cc1OC` was 97% (active).
As to `Cc1nc(C)c(C(=O)N(c2ccc(C)c(C)c2)C(C(=O)NCc2ccco2)c2ccccc2)s1` (stereo not given), the inhibition is -1.53%.
The value for `O=C(Nc1cccc(NC(=O)N2CCN(c3ccccc3)CC2)c1)N1CCN(c2ccccc2)CC1` was 35.8%.
The value for `CC(NC(=S)NC1CCCCC1)C(c1ccccc1)N1CCOCC1` (stereo not given) was 1.15%.
The value for `Cc1ccc2c(Cl)c(C(=O)Nc3nn[nH]n3)sc2c1` was 12.8%; that for `CC(C)Cn1c(N)c(C(=O)COC(=O)CN2C(=O)C3CC=CCC3C2=O)c(=O)n(C)c1=O` (stereo not given) was 0.69%.
In the case of `O=C(NCc1ccccc1Cl)C1CCN(S(=O)(=O)N2CCOCC2)CC1`, the inhibition was -5.43%.
The same measure for `O=C(C(Cl)Cl)N1CCN(c2ccccn2)CC1`: 64.4% (active).
